High-throughput results: PubChem BioAssay, National Center for Advancing Translational Sciences (NCATS)
The full list was thinned out, with hits kept by preference.
AmpC inh no detg = AmpC beta-lactamase inhibition without detergent; P00811; AmpC nitrocefin hydrolysis, absorbance 480 nm, 0.0001% Triton; Potency, µM (highest dose often 57.1 µM), for inactives: at the top dose activity change, negative = inhibition, hits mostly inhibitors; 330,000 compounds, 0.52% hits;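 further: potency means the concentration at half of the fitted maximal effect; plate controls were no compound for no effect and no enzyme for full effect; nearly all actives have a fitted effect of over 20% in size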
Target sequence (P00811 whole entry, looked up): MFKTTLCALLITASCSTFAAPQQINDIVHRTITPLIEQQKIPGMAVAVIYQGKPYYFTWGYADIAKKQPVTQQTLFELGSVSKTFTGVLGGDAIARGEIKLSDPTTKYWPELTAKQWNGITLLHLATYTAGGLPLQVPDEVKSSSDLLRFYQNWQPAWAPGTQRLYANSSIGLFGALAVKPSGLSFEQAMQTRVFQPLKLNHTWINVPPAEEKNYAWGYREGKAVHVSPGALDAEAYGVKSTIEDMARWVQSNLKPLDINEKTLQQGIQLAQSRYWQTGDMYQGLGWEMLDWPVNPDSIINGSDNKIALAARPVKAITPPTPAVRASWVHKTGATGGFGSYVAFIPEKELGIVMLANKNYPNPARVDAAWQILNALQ
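AmpC (5.3 nM in the dispensed reagent) in 20 mM phosphate pH 7.0 with 0.01% (detergent screen) or 0.0001% Triton X-100 was preincubated with compounds for 15 min at room temperature. Nitrocefin was then added from an 800 uM solution, and hydrolysis was followed at 480 nm.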
AmpC inh detg = inhibitors of E. coli AmpC beta-lactamase with detergent; Potency, µM (doses to about 114 µM), for the others: at the top dose activity change, negative = inhibition, actives largely listed as inhibitors; AmpC hydrolysis of nitrocefin, absorbance 480 nm, 0.01% Triton; 370,000 compounds, 0.041% hits; P00811;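 further: potency means the concentration at half of the fitted maximal effect; 0% = no-compound wells and -100% = no-enzyme wells; nearly all actives have a fitted effect of over 25% in size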
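20 mM phosphate pH 7.0 + 0.01% (detergent screen) or 0.0001% Triton X-100; 5.3 nM AmpC reagent; cpd preinc 15 min RT; nitrocefin (800 uM stock) to start; A480 q20 s × 4 min; Activity was normalised to no-enzyme and no-compound control wells.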
CHX counter = counter-screen hit for Shiga toxin inhibitors, cycloheximide; cell reporter, cycloheximide protein synthesis inhibition counterscreen; max response, %; 300,000 compounds, 12% hits; AID 2314; in the data active means max response mostly above about 13%, no sharp cut-off; inactive means mostly below about 14%; further: read at 38.3 µM for the half of the compounds with a filed dose; 0% is about no effect
SARS PLP yeast = blocks SARS-CoV papain-like protease in a yeast assay; S. cerevisiae expressing SARS-CoV PLpro, growth rescue; Potency, µM (series often up to 32.9 µM), for inactives: at the top dose activity, positive = growth rescue, usual class: activators; 330,000 compounds, 0.19% hits; calls by dose curve; further: potency means the concentration at half of the fitted maximal effect; 0% is about no effect; nearly all actives have a fitted effect of over 55% in size
AMA1 RON2 block = AMA1-RON2 (P. falciparum) interaction inhibition; AID 720542; 360,000 compounds, 0.2% hits; Potency, µM (series often up to 58.2 µM), without a hit: top-dose activity change, negative = inhibition, actives largely listed as inhibitors; AlphaScreen AMA1-biotinylated RON2 peptide binding;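 further: potency means the concentration at half of the fitted maximal effect; 0% = vehicle wells and -100% = peptide control; nearly all actives have a fitted effect of over 45% in size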
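AMA1 (3D7) with his tag at 25 nM final met compounds first, then biotinylated RON2 peptide at 25 nM; detection used donor plus acceptor beads, 10 µg/mL apiece, read by AlphaScreen after 30 min at room temperature.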
Shiga inhibitor = inhibitors of Shiga toxin in Vero cells; Vero cells, Shiga toxin protein synthesis inhibition reporter; AID 2315; inhibition, % at 38.7 µM; 290,000 compounds, 9.2% hits; in the data active means inhibition mostly above about 28%, no sharp cut-off; inactive means mostly below about 43%; further: 0% is about no effect
* hit, by the source's call; ? = inconclusive; · = not tested or not shown. Unless noted, the call rests on the fitted dose curve; in most records, active means well fitted curve in the direction sought with a large enough effect; inconclusive means small, poorly fitted or top-dose-only effect, or another doubt; inactive means no such curve, though single readings can be large; an effect the other way counts as inactive or inconclusive.

SMILES | AmpC inh no detg | AmpC inh detg | CHX counter | SARS PLP yeast | AMA1 RON2 block | Shiga inhibitor
CO/N=C/CC(=O)c1cnc(-c2ccccc2)s1 | -31% | 9% | 19* | -4% | -1% | 40
CCC(C)NC(=O)c1cc(-c2ccc(OC)cc2)on1 (centres undefined) | -18% | 0% | 29* | -1% | -12% | 66*
C/C(CCc1ccc2c(c1)OCO2)=N\NC(=O)c1ccccc1 | -12% | -8% | 36* | 0% | 36% | 76*
CCOCCCNC(=O)Cn1cc2c(n1)CCCCC2 | 45µM* | ? | -4 | -8% | 20% | 12
CC(=O)c1c(C)[nH]c(C(=O)Nc2cccnc2)c1C | -12% | -12% | 2 | -3% | -2% | -24
Cc1cc(C(=O)N/N=C/c2cccs2)n[nH]1 | -10% | -1% | 29* | 0% | 4% | 54*
COc1ccc(/C=C2/SC(=O)NC2=O)cc1 | -40% | -3% | 39* | -6% | 3% | 52*
Cc1nc2ccc(NC(=S)NCc3ccccc3)cc2nc1C | 16% | -4% | 27* | 0% | 7% | 35
CCC(COC)NC(=O)CCc1nnc(Cc2cccc(C(F)(F)F)c2)o1 (centres undefined) | 14% | 3% | 46* | 0% | -4% | 60*
Cc1c(C(=O)N(C)c2ccc(Cl)cc2)cnn1-c1ccccc1 | 39% | ? | 50* | 1% | 0% | ·
COc1cccc(-c2nc(-c3ccc(-c4ccccc4)nc3OC)no2)c1 | · | 0% | · | · | · | ·
CCOc1ccc(N(CC(=O)NCc2ccccc2C)S(C)(=O)=O)cc1 | 34% | -5% | 42* | 3% | -7% | 68*
CNC(=S)N/N=C/c1cc(C)ccc1C | -35% | 0% | 1 | 7% | 82% | -13
OCC1(Cc2ccccc2)CCN(Cc2cnc(-c3cccc4ccccc34)nc2)CC1 | 154% | 13% | 9 | -2% | -17% | 20
O=C(CCSc1ccc(Cl)cc1)c1cccs1 | -14% | 0% | 12* | -1% | 17% | 24
Cn1c(N/N=C/c2cccs2)cc(=O)n(C)c1=O | -19% | ? | 21* | 1% | 95% | 22
COc1ccc2nc(N)sc2c1 | 2% | -2% | 13 | -13% | 0% | 9
CCOc1ncccc1C(=O)OC(C)C(=O)Nc1ccc(N2CCOCC2)cc1 (centres undefined) | -14% | · | · | 2% | -5% | ·
Cc1cc(-c2ccccc2)nc(=O)[nH]1 | -18% | -16% | -2 | 3% | 28% | -5
O=C(Nc1cccc([N+](=O)[O-])c1)c1ccn[nH]1 | -21% | ? | 60* | -9% | 23% | 76*
C/C(Cn1cnc([N+](=O)[O-])n1)=N/NC(=O)COc1ccccc1Cl | -34% | -13% | 7 | 3% | -3% | 9
CC(=O)CS(=O)(=O)c1ccc(Oc2ccc(S(=O)(=O)CC(C)=O)cc2)cc1 | -24% | -7% | -6 | 16% | 4% | -2
CSc1nc(N)c(C(=O)NC2CCCCC2)s1 | -20% | -1% | 38* | 0% | -10% | 75*
Cc1noc(NS(=O)(=O)c2ccc(NC(=O)/C=C/c3ccc(Br)cc3)cc2)c1C | -29% | 2% | -1 | -1% | -16% | -5
COc1ccc(CC(=O)O/N=C(\N)c2ccc(C)cc2)cc1 | -16% | 6% | 47* | -5% | 114% | 118*
SMILES | AmpC inh no detg | AmpC inh detg | CHX counter | SARS PLP yeast | AMA1 RON2 block | Shiga inhibitor
CCCC1=NN(c2ccc([N+](=O)[O-])cc2)C(=O)/C1=C/N(C)C | -29% | 0% | 20* | -6% | 7% | 20
CCc1ccc(OC)c(-c2csc(N)n2)c1 | -21% | 2% | -2 | -6% | -14% | -9
CN(C)/C=C/C(=O)c1cccc(C(F)(F)F)c1 | -20% | -8% | 8 | -3% | -3% | 28
Cc1ccc(C(=O)Nc2cccc(C(=O)OCc3cc(=O)n4nc(C5CC5)sc4n3)c2)cc1 | · | -2% | · | · | · | ·
CCc1ccc(NC(=S)Nc2cc(C(=O)O)ccc2N2CC3CC(C2)c2cccc(=O)n2C3)cc1 (centres undefined) | -15% | 4% | 35 | 15% | 15% | 70*
CCN(CC)CCOc1ccc2nc(N(C)C)sc2c1 | -24% | -5% | 27* | 7% | -7% | 32
